Results on six molecules are retold here after PubChem BioAssay (Tox21).

Results filed as inconclusive are left out. The source made the active and inactive calls. Unless noted, calls come from the whole dose curve.
% is set by controls: 0 for no effect and ±100 for the full control effect.

Thyrotropin receptor (Homo sapiens), sequence (P16473 whole entry, looked up): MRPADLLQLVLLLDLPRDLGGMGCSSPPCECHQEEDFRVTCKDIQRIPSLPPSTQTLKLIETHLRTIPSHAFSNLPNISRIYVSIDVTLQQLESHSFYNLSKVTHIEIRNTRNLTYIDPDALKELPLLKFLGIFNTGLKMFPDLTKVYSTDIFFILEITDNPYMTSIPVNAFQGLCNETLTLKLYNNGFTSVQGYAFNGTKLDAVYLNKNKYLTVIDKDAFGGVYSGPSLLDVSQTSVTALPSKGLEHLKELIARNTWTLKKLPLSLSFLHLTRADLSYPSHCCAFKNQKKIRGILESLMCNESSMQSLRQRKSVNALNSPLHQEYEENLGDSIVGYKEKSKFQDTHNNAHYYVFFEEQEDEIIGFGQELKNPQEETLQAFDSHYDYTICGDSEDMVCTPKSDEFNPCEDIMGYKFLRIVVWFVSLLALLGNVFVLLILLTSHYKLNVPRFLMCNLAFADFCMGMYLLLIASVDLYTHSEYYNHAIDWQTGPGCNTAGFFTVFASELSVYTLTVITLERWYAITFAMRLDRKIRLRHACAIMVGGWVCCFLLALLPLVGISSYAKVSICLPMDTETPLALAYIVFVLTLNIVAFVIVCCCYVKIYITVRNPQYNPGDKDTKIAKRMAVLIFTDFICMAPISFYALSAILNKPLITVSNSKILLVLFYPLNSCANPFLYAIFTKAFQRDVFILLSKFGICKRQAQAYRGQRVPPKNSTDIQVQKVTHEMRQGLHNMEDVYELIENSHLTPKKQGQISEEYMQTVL

System in the first assay: not listed separately
In words: qHTS assay to identify small molecule antagonists of the estrogen related receptor signaling pathway with the pleiotropic PPARgamma coactivator (PGC) from Tox21 10K library - cell viability counter screen (AID 1224840; active = well fitted cell-killing curve with a large enough effect in the repeat runs, not every such curve was filed as active; note: nearly all actives have a fitted effect of over 40% in size; note: potency is the fitted concentration of half-maximal effect). The settings on record: PGC/ERR reporter cells viability, CellTiter-Fluor, 17.5 h; series mostly up to 92.4 µM. An outline of the steps:
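Step one, plate 2,000 PGC/ERR cells per well; step two, incubate 6 h at 37 C/5% CO2; step three, pin-transfer compounds; step four, incubate 17.5 h; step five, add CellTiter-Fluor and read fluorescence after 30 min.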
Regarding `CN1CCN(CCCN2c3ccccc3Sc3ccc(C(F)(F)F)cc32)CC1`, the Potency is 29.8 µM (active).
On to `Cc1cc(Br)ccc1NC(=O)CCl`, for which the Potency is 15.4 µM (active).
`O=C1CCC/C=C\CCCCCCCCCC1`: the Potency entry was “inactive”.
Same read-out and setting: the same measure for `c1ccc(-c2ccccc2-c2ccccc2)cc1`: “inactive”.
With `O=C(O)C[C@H](O)C[C@H](O)/C=C/c1c(C2CC2)nc2ccccc2c1-c1ccc(F)cc1`, the viability change, negative = cytotoxic was -0.117% [at 19 µM] (inactive).

System in the next assay: not listed separately
In words: qHTS assay to identify small molecule antagonists of the estrogen related receptor signaling pathway with the pleiotropic PPARgamma coactivator (PGC) from Tox21 10K library (AID 1224841; call rule not given here; note: actives are mostly falling curves and most rising ones were filed inactive; nearly all actives have a fitted effect of over 50% in size; note: potency is the fitted concentration of half-maximal effect). As to conditions: PGC/ERR reporter cell line, ONE-Glo luciferase, 18 h; series mostly up to 92.4 µM. An outline of the steps:
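Antagonism in this quantitative HTS is taken from loss of luciferase signal in PGC/ERR cells. Cells (2,000/well) are treated with compounds in DMSO after a 6 h settling period and read by One-Glo luminescence after 18 h.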
(Quantitative high-throughput screening tests each substance at several concentrations.)
With `CN1CCN(CCCN2c3ccccc3Sc3ccc(C(F)(F)F)cc32)CC1`, the Potency is 29.8 µM (active).
For `Cc1cc(Br)ccc1NC(=O)CCl`, the Potency is 6.11 µM (active).
In the case of `O=C(O)C[C@H](O)C[C@H](O)/C=C/c1c(C2CC2)nc2ccccc2c1-c1ccc(F)cc1`, the activity, negative = inhibition was 10.6% [at 19 µM] (inactive).

System in another assay: not listed separately
In words: qHTS assay to identify small molecule agonists of the estrogen related receptor signaling pathway with the pleiotropic PPARgamma coactivator (PGC) from Tox21 10K library (AID 1224842; active = well fitted activation curve with a large enough effect in the repeat runs; note: nearly all actives have a fitted effect of over 15% in size). The settings on record: PGC/ERR reporter cell line, luciferase ONE-Glo, 18 h; series mostly up to 92.4 µM. An outline of the steps: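 PGC/ERR reporter cell line, 2,000 cells per well, incubated 6 h at 37 C before 23 nL compound in DMSO was added. After 18 h at 37 C, One-Glo luminescence read following 30 min at room temperature.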
With `CN1CCN(CCCN2c3ccccc3Sc3ccc(C(F)(F)F)cc32)CC1`, the Potency entry is “inactive”.
On the same count and under the same terms, the same measure for `Cc1cc(Br)ccc1NC(=O)CCl`: “inactive”.
On to `O=C(O)C[C@H](O)C[C@H](O)/C=C/c1c(C2CC2)nc2ccccc2c1-c1ccc(F)cc1`, for which the activation was -0.0293% [at 19 µM] (inactive).

The target of another assay is Thyrotropin receptor (Homo sapiens) (UniProt P16473). In words: qHTS assay to identify small molecule agonists of the thyroid stimulating hormone receptor (TSHR) signaling pathway (AID 1224843). Note: nearly all actives have a fitted effect of over 45% in size. The settings on record: TSHR-HEK293 cells, cAMP HTRF, agonist mode, 30 min; series mostly up to 92.4 µM. An outline of the steps:
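Steps: seed 800 TSHR-HEK293 cells per well; add test compound and hold 30 min at ambient temperature; dispense cAMP-d2 then anti-cAMP cryptate; incubate 1 h at ambient; measure fluorescence intensity.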
Turning to `CN1CCN(CCCN2c3ccccc3Sc3ccc(C(F)(F)F)cc32)CC1`, the Potency result is “inactive”.
Still for that read-out and setting: the same measure for `Cc1cc(Br)ccc1NC(=O)CCl`: “inactive”; for `CN1CCN(CCCN2c3ccccc3Sc3ccc(Cl)cc32)CC1`: “inactive”.
Take `O=C(O)C[C@H](O)C[C@H](O)/C=C/c1c(C2CC2)nc2ccccc2c1-c1ccc(F)cc1`: the activation is -24.9% [at 19 µM] (inactive).

System in the next assay: not listed separately
In words: qHTS assay to identify small molecule agonists of the hypoxia (HIF-1) signaling pathway - cell viability counter screen (AID 1224844). Note: nearly all actives have a fitted effect of over 50% in size. Note: potency is the fitted concentration of half-maximal effect. The settings on record: HRE-bla ME-180 viability, CellTiter-Glo luminescence, 17 h; series mostly up to 76.8 µM. An outline of the steps:
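Tox21 10K compounds were added to HRE-bla ME-180 cells (0.5% dialyzed FBS) and incubated 17 hrs at 37C; ATP-based CellTiter-Glo luminescence then reported cell viability in the same wells.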
Consider `CN1CCN(CCCN2c3ccccc3Sc3ccc(C(F)(F)F)cc32)CC1`, for which the Potency is 16.9 µM (active).
Still for that read-out and setting: the same measure for `Cc1cc(Br)ccc1NC(=O)CCl`: 21.9 µM (active).
Same read-out and setting: the same measure for `CN1CCN(CCCN2c3ccccc3Sc3ccc(Cl)cc32)CC1`: 21.3 µM (active).
For `O=C(O)C[C@H](O)C[C@H](O)/C=C/c1c(C2CC2)nc2ccccc2c1-c1ccc(F)cc1`, the activity change, negative = cytotoxicity was -17.5% [at 15.8 µM] (inactive).
